Reference: PubChem BioAssay (NCATS)
Several values for one entry are separate records, joined by “and”; a condition that tells them apart may be missing. Equal entries are not always repeated. Inconclusive results are not listed. A number with no mark means an inactive call. Activity calls are given as the source filed them. Calls follow the shape of the dose curve; as a rule, active = well fitted cell-killing curve with a large enough effect; inconclusive = small, poorly fitted or top-dose-only effect; inactive = flat fitted curve, though single readings scatter.
% is scaled to controls: 0 for no effect and ±100 for the full control effect; potency is read from the fitted curve at half-maximal effect.

Experiment: Cellular viability qHTS for adrenocortical cancer (ACC) cell line SW-13 (AID 1963989); also: nearly all actives have a fitted effect of over 65% in size;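 as to activity (max response): cells grown in serum-free medium with ITS supplement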
Details: SW-13 ACC cells viability, CellTiter-Glo, 48 h; activity (max response): hits give low values
From the text: PI: Naris Nilubol, MD Surgical Oncology Program, National Cancer Institute (NCI) National Institute of Health (NIH), Bethesda, Maryland Adrenocortical cancer (ACC) is a rare malignancy with poor survival outcomes and few treatment options. Currently, mitotane is the only FDA-approved therapy for ACC. Although adjuvant radiation therapy is rarely utilized, it has the potential to improve survival in select cases. Through a quantitative high-throughput drug screen (qHTS), we identified auranofin (AF), a thioredoxin reductase (TXNRD) inhibitor, as a promising candidate drug. This study aims to evaluate whether AF can enhance the efficacy of radiation therapy in the treatment of ACC. Two human ACC cell lines, SW-13 and NCI-H295R, were screened using the National Center for Advancing Translational Sciences (NCATS) Pharmaceutical Collection (NPC) and the Mechanism Interrogation PlatE (MIPE) library (~4,991 compounds). CellTiter-Glo (Cat # G7570, Promega, Madison, WI) was utilized to measure cell viability. Described herein are the results of the corresponding viability assay.
PROTOCOL TABLE (as described by Inglese J, Shamu CE and Guy RK. 2007) SEQUENCE No. (e.g., 1, 2, 3, etc.); […] (e.g., Cells, Incubation, Reagent, etc.); VALUE; DESCRIPTION. 1; Cells; 5 uL; white, solid-bottom, 1536-well tissue-culture treated plates. 2; Time; overnight culture at 37C with 5% CO2. 3; Compounds and control; 23 nL; Kalypsis pin tool (Wako USA) equipped with a 1536-well pin head to transfer to the assay plates. 4; Time; 48 hours; 37C with 5% CO2. 5; Reagent; 4 uL; CellTiter-Glo luminescent substrate mix. 6; Time; 20 min at room temperature. 7; Detection; Luminescence; ViewLux plate reader NOTES (numbers refer to Sequence numbers above) 1. SW13 cells were harvested from a T175 flask and resuspended in ITS-supplemented DMEM serum-free medium at a concentration of 300 000 cells/mL. Then 5 uL of resuspended cells were dispensed into each well of white, solid-bottom, 1536-well tissue-culture-treated plates using a multidrop combi dispenser. The plates were covered with stainless steel gasket lids. 2-3. The plates were cultured overnight at 37C with 5% CO2. Twenty-three nL of compounds (eight selected concentrations from the NPC / MIPE) or positive control (10 mM stock of bortezomib) in DMSO was transferred to each well of the assay plate using a pin tool (Kalypsys, San Diego, CA, USA). The final concentration of the compounds in the 5 uL assay volume ranged from 0.5 nM to 46 uM. 4-6. After 48 hours of incubation at 37C and 5% CO2, 4 uL of CellTilter-Glo luminescent substrate mix (Promega, Madison, WI, USA) was added to each well. Then the plates were incubated for 20 minutes at room temperature. 7. After incubation, luminescence was measured using a ViewLux plate reader (PerkinElmer, Waltham, MA, USA) with a clear filter was used to measure the number of metabolically competent cells. To determine compound activity in the qHTS assay, the titration-response data for each sample was plotted and modeled by a four-parameter logistic fit yielding IC50 and efficacy (maximal response) values. […] REFERENCES: Inglese J, Shamu CE and Guy RK, Reporting data from high throughput screening of small molecule libraries, Nature Chemical Biology, 2007, 3(8): 438-441. doi.org/10.1038/nchembio0807-438.
In the case of CO[C@@H](C)Cn1c(=O)n(C)c2cnc3ccc(-c4cncc(C(C)(C)O)c4)cc3c21, the Potency is reported as 3.55 µM (active). With Oc1cccc(-c2c3nc(c(-c4cccc(O)c4)c4ccc([nH]4)c(-c4cccc(O)c4)c4nc(c(-c5cccc(O)c5)c5ccc2[nH]5)CC4)C=C3)c1 the Potency was 6.51 µM (active). In the case of O=C(NCc1ccc(S(=O)(=O)c2cccc(C(F)(F)F)c2)cc1)c1cnc2[nH]ncc2c1, the Potency is reported as 0.0282 µM (active). With CC(C)NCCCC1(C(N)=O)c2ccccc2-c2ccccc21 the activity (max response) was 9.8%. N#Cc1ccnc(N2C(=O)CC[C@H]2C(=O)N(c2cncc(F)c2)[C@H](C(=O)NC2CC(F)(F)C2)c2ccccc2Cl)c1 showed an activity (max response) of 6.3%. With COC(c1ccccc1)(c1ccccc1)[C@H](Oc1nc(C)cc(C)n1)C(=O)O the activity (max response) was 2.42% and -1.06%. In the case of CC(C)N(CCCNC(=O)Nc1ccc(C(C)(C)C)cc1)C[C@H]1O[C@@H](n2cc(Br)c3c(N)ncnc32)[C@H](O)[C@@H]1O, the Potency is reported as 28.2 µM (active). With OC[C@]1(O)OC[C@@H](O)[C@H](O)[C@@H]1O the activity (max response) was 6.17%. CN1c2cc(O)c(N=NC(N)=O)cc2CC1S(=O)(=O)O (stereo not given) showed an activity (max response) of 12.8%. CC#CCn1c(N2CCC[C@@H](N)C2)nc2c1c(=O)n(Cc1nc(C)c3ccccc3n1)c(=O)n2C gave an activity (max response) of 0.332%. With O=C(O)/C=C\C(=O)O the activity (max response) was 6.23%. With Cn1cc(-c2ccc(S(=O)(=O)n3ccc(/C=C/C(=O)Nc4ccccc4N)c3)cc2)cn1 the Potency was 0.794 µM (active). For C[C@H]1[C@H](NC(=O)/C(=N/OC(C)(C)C(=O)O)c2csc(N)n2)C(=O)N1S(=O)(=O)O (stereo in doubt), the activity (max response) was 8.46%. In the case of CCN1CCN(c2cc3c(cc2F)c(=O)c(C(=O)O)cn3C2CC2)CC1, the activity (max response) is reported as 2.41%. O=c1ncccn1[C@@H]1O[C@H](CO)[C@@H](O)[C@H]1O showed an activity (max response) of -5.69%. OCCn1cc(-c2ccc3c(c2)CC/C3=N\O)c(-c2ccncc2)n1 showed an activity (max response) of -9.16%. For O=C(NCCCNc1nc(Nc2cccc(CN3CCOCC3)c2)ncc1C1CC1)C1CCC1, the activity (max response) was 10.1%. CC(N=C(NC#N)Nc1ccncc1)C(C)(C)C (stereo not given) gave an activity (max response) of 1.19%. For CN(C(=O)c1c(O)c2ccccc2n(C)c1=O)c1ccccc1, the activity (max response) was 3.23% and -16.1%. With C[C@@]12C(=O)OC(=O)[C@]1(C)C1CCC2O1 the Potency was 7.31 µM (active). Work on C[C@H](CN1CCCC1)C(=O)c1ccc(C(F)(F)F)cc1 yielded an activity (max response) of -1.72%. In the case of CC[C@@]1(O)C(=O)OCc2c1cc1n(c2=O)Cc2c-1nc1ccccc1c2CCNC(C)C, the Potency is reported as 0.0823 µM (active). OCCc1ccccc1 showed an activity (max response) of 10.1%. For CCCCc1oc2ccccc2c1C(=O)c1cc(I)c(OCCN(CC)CC)c(I)c1, the Potency was 31.6 µM (active). For O=C1NCCc2[nH]c(-c3ccncc3)cc21, the Potency was 7.94 µM (active). CN1CCN(N)CC1 gave an activity (max response) of -3.26%. For COCCOc1nc(-c2ccc(Cl)c(Cl)c2)n(-c2ccc(NC(=O)CCl)cc2)n1, the Potency was 4.47 µM (active). N[C@H](C(=O)O)c1ccc(O)cc1 gave an activity (max response) of 5.01%. Molecule COCCOCC(OC)OC has an activity (max response) of 10.1%. CC(=O)CC/C=C(\C)CC/C=C(\C)CC/C=C(\C)CCC=C(C)C gave an activity (max response) of 9.79%. Work on Nc1nc(OCc2cc(Br)cs2)c2[nH]cnc2n1 yielded an activity (max response) of -10.5%. In the case of NCC1CCN(c2nccc(-c3ccc4ccccc4c3)n2)CC1, the Potency is reported as 22.4 µM (active). For CC(=O)OC[C@H]1O[C@@](COC(C)=O)(O[C@H]2O[C@H](COC(C)=O)[C@@H](OC(C)=O)[C@H](OC(C)=O)[C@H]2OC(C)=O)[C@@H](OC(C)=O)[C@@H]1OC(C)=O, the activity (max response) was 1.89%. With CC(=O)OCC(=O)[C@@]12OC(C)(C)O[C@@H]1C[C@H]1[C@@H]3C[C@H](F)C4=CC(=O)C=C[C@]4(C)[C@@]3(F)[C@@H](O)C[C@@]12C the activity (max response) was 10.5% and 8.23%. COc1ccc2nc(SCc3ncc(C)c(OC)c3C)[nH]c2c1 showed an activity (max response) of 3.67%. Cc1ccccc1C(=O)N1CC/C(=N\OS(=O)(=O)O)c2ccc(Cl)cc21 gave an activity (max response) of 5.63%. With CC(C)C[C@H](NC(=O)[C@H](CCc1ccccc1)NC(=O)CN1CCOCC1)C(=O)N[C@@H](Cc1ccccc1)C(=O)N[C@@H](CC(C)C)C(=O)[C@@]1(C)CO1 the Potency was 103 nM (active) and 112 nM (active). Work on C[C@@H]1CC[C@@]2(OC1)O[C@H]1C[C@H]3[C@@H]4CC[C@H]5C[C@@H](O)CC[C@]5(C)[C@H]4CC(=O)[C@]3(C)[C@H]1[C@@H]2C yielded an activity (max response) of 5.1%. With O=C(/C=C\n1cnc(-c2cc(C(F)(F)F)cc(C(F)(F)F)c2)n1)NNc1cnccn1 the Potency was 12.6 µM (active). For CN1CCN(CC(=O)N2c3ccccc3C(=O)Nc3cccnc32)CC1, the activity (max response) was -3%.
